The values below come from PubChem BioAssay.

In experiment [1] the test system is XIP peptide (Xip251-270) binding. The experiment in a line: small-molecule binders of XIP peptide, primary screen, biochemical, small-molecule microarray, fluorescence 635/667 nm, 0.1 µg/mL protein (AID 1182). Conditions: fluorescent protein binding, 635 nm, higher = more signal, called active from +8 up or from −8 down.
The test system of a further experiment is XIP peptide (Xip251-270). The experiment in a line: small-molecule binders of XIP peptide, primary screen, biochemical, small-molecule microarray, fluorescence 635/667 nm, 0.5 µg/mL protein (AID 1183). To be noted: small-molecule microarray binding, fluorescence 635 nm; higher = more signal.
Experiment [2] can be described thus: Plasmodium falciparum growth inhibition, primary screen, strain 3D7, DAPI fluorescence, 100 nL (AID 1184).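 Also: parasites grown inside human red blood cells in medium with human serum.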 To be noted: P. falciparum 3D7 growth, 3 d, higher = more signal.
Experiment [3] concerns the target Homeobox protein Hox-A13 (Mus musculus) (UniProt Q62424). Description: inhibitors of HoxA13-DNA binding, primary screen, biochemical, fluorescence polarization, labeled oligonucleotide (AID 1185). Conditions: 15 min, higher = more signal, called active from +8 up or from −8 down. (In general: Fluorescence polarisation rises when a labelled molecule tumbles more slowly, as on binding a larger partner.)

Experiment [4] can be described thus: inhibitors of hydroxyurea-induced Chk1 phosphorylation, primary screen, imaging, HeLa, phospho-Chk1 antibody, percent positive cells (AID 1186). To be noted: hydroxyurea-induced phospho-Chk1 immunofluorescence imaging, higher = more signal.
A short description of experiment [5]: inhibitors of hydroxyurea-induced Chk1 phosphorylation, primary screen, imaging, HeLa, phospho-Chk1 nuclear intensity (AID 1187). Conditions: hydroxyurea-induced phospho-Chk1 immunofluorescence imaging, higher = more signal.

Calls of active or inactive are those of the source. Unless noted, no rule for the calls is given here.

Chain of Homeobox protein Hox-A13 (Mus musculus) (Q62424 whole entry, looked up): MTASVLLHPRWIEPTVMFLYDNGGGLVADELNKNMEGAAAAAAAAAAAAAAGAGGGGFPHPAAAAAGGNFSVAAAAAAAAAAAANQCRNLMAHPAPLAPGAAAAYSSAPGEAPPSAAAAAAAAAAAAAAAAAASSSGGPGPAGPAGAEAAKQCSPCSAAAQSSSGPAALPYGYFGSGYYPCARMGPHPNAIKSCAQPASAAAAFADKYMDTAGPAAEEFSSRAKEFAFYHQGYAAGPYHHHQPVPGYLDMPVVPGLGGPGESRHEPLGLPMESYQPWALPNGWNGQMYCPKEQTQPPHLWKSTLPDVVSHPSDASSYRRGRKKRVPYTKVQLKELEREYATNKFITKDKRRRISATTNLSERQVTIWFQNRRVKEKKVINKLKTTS

As to `CN(C)C(=O)[C@@]1(Cc2ccccc2CN=[N+]=[N-])N=C(c2ccc(OCCCO)cc2)O[C@H]1c1ccccc1CN=[N+]=[N-]`, the results for the composite z-score (in experiment [1]; in the experiment on XIP peptide (Xip251-270)) were 0.105 (inactive) and 0.707, respectively. The z-score in experiment [2] was -2.15; in experiment [3] it was -2.04 (inactive); in experiment [4], -0.0765 (inactive); in experiment [5] it was 0.127 (inactive).

In the case of `O=C1N(Cc2ccccc2)Cc2ccccc2[C@@H]2OC(c3ccc(OCCCO)cc3)=N[C@]12CCS(=O)(=O)c1ccccc1`, the composite z-score in experiment [1] was 0.0667 (inactive); in the experiment on XIP peptide (Xip251-270), 0.736. The z-score in experiment [2] is -2.17; in experiment [3], 0.722 (inactive); in experiment [4] it was -0.0608 (inactive); in experiment [5], 0.268 (inactive).

Turning to `COC(=O)[C@@]1(Cc2ccccc2)[C@@H]2C(=CC(=O)[C@H]2CC(=O)C(=O)N(C)C)CN1C(=O)c1ccccc1`, the composite z-score in experiment [1] is 0.0477 (inactive); in the experiment with XIP peptide (Xip251-270) it was 0.345. In addition, the z-score in experiment [2] is -0.99; in experiment [3], -3.77 (inactive); in experiment [4], 0.0041 (inactive); in experiment [5], 0.253 (inactive).

Regarding `O=C1OCCC=C[C@H]2OC34C=CCN(Cn5nnc6ccccc65)C(=O)[C@H]3N(CCCCCCO)C(=O)[C@@H]4C12` (some centres not stated), the results for the composite z-score (in experiment [1]; with XIP peptide (Xip251-270)) were 1.62 (inactive) and -0.948, respectively. The z-score in experiment [2] is 0.006; in experiment [3], -3.78 (inactive); in experiment [4], -0.667 (inactive); in experiment [5], -0.21 (inactive).

On to `COc1ccc([Si](C)(C)[C@@H]2[C@@H](CCn3cc([C@H](O)c4ccccc4)nn3)O[C@]3(C(=O)N(Cc4ccc(N5CCC5=O)cc4)c4ccccc43)[C@H]2C)cc1`, for which the composite z-score in experiment [1] is -0.325 (inactive); with XIP peptide (Xip251-270), 0.641. Besides, the z-score in experiment [2] was -2.47; in experiment [3] it was -2.32 (inactive); in experiment [4], -0.169 (inactive); in experiment [5] it was 0.663 (inactive).

For `Cc1ccc(S[C@]2(C(=O)O)CC(=O)N(Cc3cc(C(F)(F)F)cc(C(F)(F)F)c3)[C@@H]2c2ccc(CO)cc2)cc1`, the composite z-score was -0.287 (inactive) in experiment [1] and -1.25 in the experiment with XIP peptide (Xip251-270). The z-score in experiment [2] is 0.777; in experiment [3], -3.18 (inactive); in experiment [4], 0.0261 (inactive); in experiment [5] it was -0.641 (inactive).

For `COC(=O)C(CC#Cc1ccc2c(c1)[C@]1(C(=O)N2)[C@H](C(=O)N2CCN(c3ncccn3)CC2)[C@H]2C(=O)O[C@H](c3ccccc3)[C@H](c3ccccc3)N2[C@@H]1c1ccc(OCCO)cc1)C(=O)OC`, the results for the composite z-score (in experiment [1]; with XIP peptide (Xip251-270)) were 1.22 (inactive) and 0.809, respectively. The z-score in experiment [2] was -1.97; in experiment [3], 1.63 (inactive); in experiment [4], -0.162 (inactive); in experiment [5], -0.285 (inactive).

For `CCOC(=O)C[C@H]1[C@H](OC(=O)Cc2ccc3c(c2)OCO3)[C@@H](NC(=O)CC(C)C)c2cc(OCCCO)ccc2N1C(=O)Cc1ccc(OC)cc1`, the composite z-score is -0.107 (inactive) in experiment [1] and -0.311 with XIP peptide (Xip251-270). Further, the z-score in experiment [2] is 0.0373; in experiment [3], -3.35 (inactive); in experiment [4] it was -0.839 (inactive); in experiment [5] it was -0.401 (inactive).

For `O=C1O[C@H](c2ccccc2)[C@H](c2ccccc2)N2[C@H]1[C@@H](C(=O)Nc1nc3ccccc3s1)[C@]1(C(=O)Nc3ccc(C#CC4(O)CCCCCC4)cc31)[C@H]2c1ccccc1OCCO`, the composite z-score was 0.0536 (inactive) in experiment [1] and 0.812 with XIP peptide (Xip251-270). The z-score in experiment [2] was -2.09; in experiment [3] it was 2.05 (inactive); in experiment [4], 0.66 (inactive); in experiment [5], 0.976 (inactive).

With `COc1ccc([Si](C)(C)[C@@H]2[C@@H](CC(=O)N(CCO)Cc3ccccc3)O[C@]3(C(=O)N(Cc4cccc(N5C(=O)c6cccc7cccc5c67)c4)c4ccccc43)[C@H]2C)cc1`, the values for the composite z-score (in experiment [1]; with XIP peptide (Xip251-270)) were -0.338 (inactive) and 0.604, respectively. For the same compound, the z-score is -2.52 in experiment [2], -0.625 (inactive) in experiment [3], -0.512 (inactive) in experiment [4] and 0.0885 (inactive) in experiment [5].

With `Cc1ccc(S[C@]2(C(=O)NCC(F)(F)F)CC(=O)N(Cc3ccccc3C(F)(F)F)[C@@H]2c2ccc(CO)cc2I)cc1`, the composite z-score in experiment [1] was -0.485 (inactive); with XIP peptide (Xip251-270), -0.0347. For the same compound, the z-score in experiment [2] was -0.115; in experiment [3] it was -2.45 (inactive); in experiment [4], 0.504 (inactive); in experiment [5] it was 1.27 (inactive).

Take `CC(C)N1CC=CC23O[C@@H]4C=CCOC(=O)[C@@H]4[C@H]2C(=O)N(CCCO)[C@@H]3C1=O` (some centres not stated): the figures for the composite z-score (in experiment [1]; in the experiment with XIP peptide (Xip251-270)) were 0.816 (inactive) and 0.749, respectively. The z-score in experiment [2] was -1.91; in experiment [3] it was -3.62 (inactive); in experiment [4] it was 0.762 (inactive); in experiment [5], 0.0478 (inactive).

As to `COC(=O)[C@@]1(Cc2ccc(OC)cc2)[C@H]2c3cc(C(=O)N(C)C)n(C[C@H](O)CO)c3C[C@H]2CN1C(=O)c1ccccc1`, the results for the composite z-score (in experiment [1]; with XIP peptide (Xip251-270)) were 0.309 (inactive) and -0.587, respectively. Besides, the z-score is -1.74 in experiment [2], -3.35 (inactive) in experiment [3], 0.708 (inactive) in experiment [4] and 0.22 (inactive) in experiment [5].

Take `C=C(COC)/C(=C/C[C@H](OC(=O)c1ccncc1)c1ccccc1OCCO)c1cnc2ccccc2c1`: the figures for the composite z-score (in experiment [1]; in the experiment on XIP peptide (Xip251-270)) were 0.683 (inactive) and 0.612, respectively. The z-score in experiment [2] was -2.99; in experiment [3], -5.29 (inactive); in experiment [4], -0.446 (inactive); in experiment [5] it was -0.166 (inactive).

With `CC(C)Cc1ccc(CN2CC[C@@H](NC(=O)Nc3ccccc3)C2)cc1`, the composite z-score in experiment [1] was -0.243 (inactive); with XIP peptide (Xip251-270) it was -0.238. For the same compound, the z-score in experiment [2] was -1.51; in experiment [3] it was 0.339 (inactive); in experiment [4] it was 0.146 (inactive); in experiment [5], 0.459 (inactive).

On to `COC(=O)[C@@]1(Cc2ccccc2N=[N+]=[N-])N=C(c2ccc(OCCCO)cc2)O[C@H]1c1ccccc1N=[N+]=[N-]`, for which the composite z-score in experiment [1] is 0.764 (inactive); in the experiment on XIP peptide (Xip251-270) it was 0.848. The z-score in experiment [2] was -2.03; in experiment [3], -0.305 (inactive); in experiment [4], -0.362 (inactive); in experiment [5] it was -0.267 (inactive).

As for `CCCCO[C@H]1C[C@H]2C(I)=C[C@@H]1C(=O)[C@]21CO1`, the composite z-score in experiment [1] was -0.178 (inactive); in the experiment on XIP peptide (Xip251-270), 0.08. For the same compound, the z-score in experiment [2] is 1.06; in experiment [3], -1.07 (inactive); in experiment [4], 0.187 (inactive); in experiment [5], -0.0533 (inactive).
